Data taken from the supplement of paper PMC8285479.
Where “and” joins values, the source holds several entries; their conditions need not be identical. Identical values can stand only once. Counter-ions that a name gives are not always drawn. ± gives the standard deviation of the averaged measurements. Whole data set: some 1,900 compounds, median “normalised cell viability (NPI; 0 = phenylarsine oxide control, 1 = DMSO control)” near 1, cut for the lowest 2% near 0.039. Many of the other results were omitted from the sample, so the lowest values are more common in it than they were.

System: NCI-H1944
Assay: normalised cell viability (NPI; 0 = phenylarsine oxide control, 1 = DMSO control) (fraction of DMSO control); NCI-H1944 is a non-small cell lung cancer line; higher = more viable cells (less compound toxicity)
Settings: 6 days
[1] = glucocorticoid arm: hydrocortisone 2.75 uM co-treatment, compound 1 µM
[2] = glucocorticoid arm: hydrocortisone 2.75 uM co-treatment, compound 5 µM
[3] = glucocorticoid arm: hydrocortisone 2.75 uM pre-treated 2 days and continued, compound 1 µM
[4] = glucocorticoid arm: hydrocortisone 2.75 uM pre-treated 2 days and continued, compound 5 µM
[5] = glucocorticoid arm: vehicle, compound 1 µM
[6] = glucocorticoid arm: vehicle, compound 5 µM
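Note: CTB read-out in 384-well plates, triplicate wells, NPI normalised per plate against 1 µM phenylarsine oxide (0) and 0.1% DMSO (1) controls.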

Row | Compound | normalised cell viability [1] | normalised cell viability [2] | normalised cell viability [3] | normalised cell viability [4] | normalised cell viability [5] | normalised cell viability [6]
1 | Cc1nc(Nc2n[nH]c3c2CN(C(=O)N[C@H](CN(C)C)c2ccccc2)C3(C)C)c2sccc2n1 | 0.832 ± 0.033 | 0.29 ± 0.072 | 1.05 ± 0.015 | 0.763 ± 0.02 | 0.12 ± 0.011 | 0.0302 ± 0.0031
2 | CC(C)CC(=O)Nc1n[nH]c2c1CN(C(=O)C1CCN(C)CC1)C2(C)C | 0.8357 ± 0.0074 | 0.369 ± 0.0055 | 0.968 ± 0.0056 | 0.962 ± 0.036 | 0.365 ± 0.023 | 0.0459 ± 0.004
3 | N=C1Sc2ccccc2C2=NCCCN12 | 1.017 ± 0.0058 | 1.01 ± 0.031 | 1.02 ± 0.011 | 0.86 ± 0.28 | 1.002 ± 0.0068 | 1.02 ± 0.015
4 | Cc1nc(N=Nc2ccc(C(=O)O)cc2)c(COP(=O)(O)O)c(C=O)c1O | 0.999 ± 0.0017 | 0.998 ± 0.02 | 1.01 ± 0.01 | 1.005 ± 0.0087 | 0.9937 ± 0.0085 | 1 ± 0.016
5 | CN(C)CCCCSC(=N)N | 1.001 ± 0.0081 | 1.01 ± 0.011 | 1.02 ± 0.026 | 1.02 ± 0.011 | 0.9953 ± 0.0064 | 0.9883 ± 0.005
6 | O=C(CCCCCCNC(=O)c1cnc(N(c2ccccc2)c2ccccc2)nc1)NO | 0.9803 ± 0.0098 | 0.922 ± 0.018 | 0.996 ± 0.021 | 0.9343 ± 0.0021 | 1.01 ± 0.01 | 0.9873 ± 0.0071
7 | O=C(CCCCCCNC(=O)c1cnc(N(c2ccccc2)c2ccccc2)nc1)NO [Rocilinostat (ACY-1215)] | 0.9393 ± 0.0064 | 0.966 ± 0.011 | 0.944 ± 0.015 | 0.945 ± 0.018 | 0.9923 ± 0.0021 | 0.918 ± 0.0096
8 | O=C(CCCCCCC(=O)NO)NO [Suberoyl bis-hydroxamic acid] | 0.958 ± 0.024 | 0.833 ± 0.053 | 0.968 ± 0.021 | 0.868 ± 0.04 | 1.005 ± 0.0057 | 0.9962 ± 0.0093
9 | NC(=S)c1ccc[n+]([C@@H]2O[C@@H](COP(=O)([O-])OP(=O)(O)OC[C@H]3O[C@@H](n4cnc5c(N)ncnc54)C(OP(=O)(O)O)[C@H]3O)C(O)C2O)c1 (some centres not stated) [Thio-NADP sodium] | 1.013 ± 0.0058 | 1.01 ± 0.026 | 1.03 ± 0.021 | 0.998 ± 0.013 | 1.013 ± 0.0058 | 1.013 ± 0.0058
10 | CC(C)c1cc(-c2ccc(F)c3ccccc23)nc(N)n1 | 0.9813 ± 0.0081 | 0.9787 ± 0.005 | 0.991 ± 0.018 | 0.993 ± 0.013 | 0.984 ± 0.025 | 1.001 ± 0.0079
11 | CNCc1ccc(C)c(NC(=O)c2ccc(Nc3nc(-c4ccccc4)c4ccccc4n3)cc2)c1 | 0.965 ± 0.017 | 0.939 ± 0.017 | 0.9953 ± 0.0021 | 0.959 ± 0.015 | 0.991 ± 0.0027 | 0.988 ± 0.011
12 | Cc1cc(Nc2ccc(NC(=O)c3ccc(Nc4ccnc5ccccc45)cc3)cc2)nc(N)n1 | 0.99 ± 0.017 | -0.000696 ± 0.0048 | 0.9783 ± 0.0035 | 0.492 ± 0.5 | 1.006 ± 0.0075 | 0.000819 ± 0.0006
13 | COc1ccc(Cl)cc1NC(=O)Nc1cc(C)nc2ccccc12 | 1.01 and 1.02 |  |  |  | 1 and 1.01 | 
14 | O=C(O)C=C1CCCc2ccccc2C1O (configuration not stated) | 0.987 ± 0.012 | 0.948 ± 0.026 | 0.987 ± 0.02 | 0.994 ± 0.044 | 0.983 ± 0.0069 | 0.987 ± 0.01
15 | Cc1cc(Cn2cnc3c2C[C@@H](C(=O)O)N(C(=O)C(c2ccccc2)c2ccccc2)C3)ccc1N | 1.03 ± 0.01 | 1.01 ± 0.022 | 1.023 ± 0.0058 | 1.01 ± 0.014 | 1.027 ± 0.0058 | 1.02
16 | Cc1cc2c(cc1Cl)N(C(=O)Nc1cccc3ncccc13)CC2 | 0.985 ± 0.011 | 0.965 ± 0.015 | 1 ± 0.016 | 1.03 ± 0.084 | 0.9793 ± 0.0086 | 0.992 ± 0.007
17 | Cn1ccc2cc3c(cc21)CCN3C(=O)Nc1cccnc1 | 1.02 ± 0.011 | 1.01 ± 0.018 | 1.05 ± 0.021 | 1.02 ± 0.017 | 1.03 ± 0.011 | 1.01 ± 0.01
18 | COc1cc2c(cc1C(F)(F)F)N(C(=O)Nc1cc(F)cc(-c3cccnc3)c1)CC2 | 0.994 ± 0.017 | 0.0391 ± 0.01 | 1.02 ± 0.01 | 0.903 ± 0.021 | 0.974 ± 0.028 | 0.00107 ± 0.00012
19 | COc1ccc2cc(-c3nc(-c4ccc([S+](C)[O-])cc4)[nH]c3-c3ccncc3)ccc2c1 (configuration not stated) [Tie2 kinase inhibitor] | 1 ± 0.016 | 1.002 ± 0.0072 | 0.992 ± 0.0087 | 1 ± 0.018 | 0.997 ± 0.0017 | 0.9943 ± 0.0098
20 | Cn1cc(C(=O)OCC2CCN(CCNS(C)(=O)=O)CC2)c2ccccc21 | 1.01 ± 0.01 | 0.997 ± 0.014 | 1.02 ± 0.011 | 1.03 ± 0.014 | 1.017 ± 0.0058 | 1.023 ± 0.0058
21 | CN1CCc2c(c3ccccc3n2Cc2ccc(C(=O)NO)cc2)C1 [Tubastatin A] | 0.984 ± 0.013 | 0.983 ± 0.026 | 0.983 ± 0.023 | 1.01 ± 0.023 | 0.991 ± 0.011 | 0.9927 ± 0.0063
22 | CN1CCc2c(c3ccccc3n2Cc2ccc(C(=O)NO)cc2)C1 [Tubastatin A HCl] | 0.9623 ± 0.0086 | 0.859 ± 0.016 | 0.967 ± 0.0035 | 0.913 ± 0.025 | 0.999 ± 0.01 | 0.9903 ± 0.0042
23 | NS(=O)(=O)c1cc(C(=O)O)c(NCc2ccco2)cc1Cl [Furosemide] | 1.002 ± 0.0076 | 0.9983 ± 0.0029 | 0.999 ± 0.011 | 0.995 ± 0.015 | 0.984 ± 0.002 | 0.9897 ± 0.0047
24 | OCC1OC(n2cnc3c(NCCc4ccccc4)ncnc32)C(O)C1O (configuration not stated) [N6-2-Phenylethyladenosine] | 1.006 ± 0.0069 | 0.9327 ± 0.0083 | 0.852 ± 0.27 | 1 ± 0.017 | 0.993 ± 0.0062 | 1 ± 0.017
25 | N=C(N)NCCCCNC(=N)N [Arcaine sulfate] | 0.987 ± 0.012 | 0.994 ± 0.033 | 0.993 ± 0.0066 | 1.01 ± 0.038 | 0.987 ± 0.013 | 0.9957 ± 0.0045
26 | C=C1C(=O)O[C@@H](CCC)[C@@H]1C(=O)O [Butyrolactone 3] | 1 ± 0.013 | 1.02 ± 0.015 | 0.998 ± 0.013 | 1.017 ± 0.0082 | 0.996 ± 0.0046 | 1.001 ± 0.0075
